According to PubChem BioAssay:
Unmarked numbers belong to inactive results.

Test: viability profiling in MM1S myeloma cells – cell-based, resazurin fluorescence, basal, 24 h, PK04 Diversity Set, profiling panel (AID 1174);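 further: MM1S multiple myeloma cell line; test concentration not given here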
Settings: higher = more signal, called active from +8 up or from −8 down

Compound | z-score
COCC(=C=CC[C@H](O)c1ccc(OCCO)cc1)C[C@H](O)COCc1ccccc1 | 1.18
O=C1NC(=O)C2C1C=CC(C(O)c1cc(C(F)(F)F)cc(C(F)(F)F)c1)N2Nc1ccc(Cl)cc1Cl (stereo not given) | -1.99
COC(=O)[C@H](Cc1ccccc1)N1CC(/C=C/C2CC2)=C[C@@H]1[C@@H](O)Cc1ccccc1 | -2.24
NC(=O)NCC#Cc1ccc2c(c1)[C@]1(C(=O)N2)[C@H](C(=O)Nc2nc3ccccc3s2)[C@H]2C(=O)O[C@H](c3ccccc3)[C@H](c3ccccc3)N2[C@@H]1c1ccc(O)cc1 | 0.917
O=C1O[C@@H](c2ccccc2)[C@@H](c2ccccc2)N2[C@@H](c3ccc(O)cc3)[C@]3(C(=O)Nc4ccc(C#CC5=CCCCC5)cc43)[C@@H](C(=O)N3CCN(c4ncccn4)CC3)[C@H]12 | -0.0922
CC(=O)NCCCC[C@@H]1NC(=O)[C@@H]2C[C@H](C(=O)O)[C@H](c3ccc(O)cc3)N2C1=O | 0.699
COc1cc(CO)cc(I)c1O[C@H]1C=C(C(=O)NCCO)C[C@@H](NCc2ccccc2F)[C@@H]1O | -0.233
O=C1NCC(=O)N2[C@@H]1C[C@@H](C(=O)O)[C@H]2c1ccc(O)cc1 | 0.393
COC(=O)[C@@]1(Cc2ccc(F)cc2)[C@H]2c3cc(C(=O)N4CCCC4)n(CCF)c3C[C@H]2CN1C(=O)c1ccccc1 | -0.547
C[C@]1(C(=O)O)c2ccccc2C(=O)N(Cc2ccccc2)[C@H]1c1ccc(CO)cc1 | 0.936
CCOC(=O)C[C@H]1[C@H](OC(=O)c2ccc(-c3ccccc3)cc2)[C@@H](NC(=O)C2CCCCC2)c2cc(OCCCO)ccc2N1C(=O)c1ccccc1 | -0.464
O=C1O[C@@H](c2ccccc2)[C@@H](c2ccccc2)N2[C@@H](c3ccccc3OCCO)[C@]3(C(=O)Nc4ccccc43)[C@@H](C(=O)NC[C@H](O)c3ccccc3)[C@H]12 | -6.16
C=CC1c2cc(O)c(OC)cc2CCN1Cc1sc2ccccc2c1Cl (stereo not given) | -0.467
CC(C)CN1C(=O)[C@@]2(c3ccc([N+](=O)[O-])cc3)CC(=O)N(CC34CC5CC(CC(C5)C3)C4)[C@@H]2c2ccc(CO)cc21 | 0.113
COCCOC(=O)N1C(=O)[C@@]2(c3cc(C#Cc4ccc(OC)cc4)ccc31)[C@H](C(=O)N1CCN(c3ncccn3)CC1)[C@H]1C(=O)O[C@H](c3ccccc3)[C@H](c3ccccc3)N1[C@@H]2c1ccccc1OCCO | -0.353
CCOC(=O)C[C@H]1[C@H](OC(=O)Cc2ccc3c(c2)OCO3)[C@@H](NC(=O)Cc2ccc(OC)cc2)c2cc(OCCCO)ccc2N1C(=O)c1ccccc1 | -0.727
[N-]=[N+]=Nc1ccccc1C[C@]1(C(=O)NCc2ccccc2)N=C(c2ccc(OCCCO)cc2)O[C@H]1c1ccccc1 | -1.73
COC(=O)Cn1c(C(=O)N2CCCC2)cc2c1C[C@H]1CN(C(=O)c3ccccc3)[C@@](Cc3ccc(F)cc3)(C(=O)OC)[C@@H]21 | -1.35

Compound | z-score
COc1ccc(NN2C(C(O)c3ccco3)C=CC3C(=O)N(C4CCCCC4)C(=O)C32)cc1 (stereo not given) | -1.59
CCCCN1CC=CC23O[C@@H]4C=CCOC(=O)[C@@H]4[C@H]2C(=O)N(C(C)CO)[C@@H]3C1=O (stereo not given in full) | -0.536
COc1ccc(NC(=O)O[C@H]2[C@H](OC(=O)Nc3ccc4c(c3)OCO4)[C@@H](OC(=O)Nc3ccc4c(c3)OCO4)[C@@H](OC)O[C@@H]2CO)cc1 | -0.844
C=CCN1C(=O)[C@]2(CC=C)N=C(c3ccc(OCCCO)cc3)O[C@@H]2c2ccccc21 | -3.23
CC1CC/C=C\[C@H]2OC34C=CCN(C(C)C)C(=O)[C@H]3N(CCCCCO)C(=O)[C@@H]4C2C(=O)O1 (stereo not given in full) | 1.46
COC(=O)[C@@]1(Cc2ccccc2)[C@H]2c3cc(C(=O)N4CCCC4)n(Cc4ccsc4Br)c3C[C@H]2CN1C(=O)c1ccccc1 | -0.686
NCCCCCNC(=O)[C@@H]1C[C@@H]2C(=O)N[C@@H](CCCCN)C(=O)N2[C@@H]1c1cccc(OCCO)c1 | 1.11
CCOC(=O)C1=CC[C@@H](c2ccc([N+](=O)[O-])cc2)N(S(=O)(=O)c2ccc(C)cc2)[C@H]1c1ccccc1 | 0.541
CC(C)c1ccc(NN2C(C(O)c3ccco3)C=CC3C(=O)N(c4ccccc4)C(=O)C32)cc1 (stereo not given) | -1.23
COC1(C)CN(Cc2ccccc2Br)[C@H](/C=C/c2ccccc2)[C@H](Cc2ccccc2)O1 (stereo not given in full) | 0.832
CC=CC(O)C1C=CC2C(=O)N(C)C(=O)C2N1N1CCCCC1 (stereo not given) | -0.986
CCOC(=O)C1=CC[C@@H](c2cc(Cl)ccc2Cl)N(S(=O)(=O)c2ccc(C)cc2)[C@H]1c1ccc(OC)cc1 | -1.34
C=C(CCCC)C(=O)CC[C@@H](OC(=O)c1ccccc1-c1ccccc1C(=O)O)c1cccc(OCCO)c1 | -0.348
CC(C)(C)OC(=O)CC[C@@]1(C(=O)O)N=C(c2ccc(OCCCO)cc2)O[C@@H]1c1ccccc1CN=[N+]=[N-] | -0.378
O=C1C[C@]2(c3ccc([N+](=O)[O-])cc3)C(=O)N(Cc3ccccc3)c3cc(CO)ccc3[C@H]2N1CC12CC3CC(CC(C3)C1)C2 | -0.434
O=C(CS)NCCCCCCNC(=O)[C@@H]1C[C@@H]2C(=O)N3CCC[C@H]3C(=O)N2[C@@H]1c1cccc(OCCO)c1 | 0.832
CN(C)CCCCNC(=O)[C@H]1C[C@H]2C(=O)N[C@@H](CCCCN(C)C)C(=O)N2[C@H]1c1cccc(OCCO)c1 | 0.895
